# Source: paper PMC5540273 (PLoS ONE, 2017)
# What was measured:
# Conditions in all cases: concentration: 1 μM, replicates: in singlicate; n = 1
# [1] = system: T1, HASPIN
# T1 construct: gene GSG2
# [2] = system: HCK
# [3] = system: HIPK1
# [4] = system: HIPK2
# [5] = system: HIPK3
# [6] = system: HIPK4
# [7] = system: HPK1
# [8] = system: HUNK
# [9] = system: ICK
# [10] = system: IGF1R
# 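Further: KINOMEscan kinase panel screen.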
Structure (SMILES),%Inh [1] [%],%Inh [2] [%],%Inh [3] [%],%Inh [4] [%],%Inh [5] [%],%Inh [6] [%],%Inh [7] [%],%Inh [8] [%],%Inh [9] [%],%Inh [10] [%]
c1ccc(Oc2ccc(Nc3ccnc4cc(-c5ccc(CNCCN6CCOCC6)o5)ccc34)cc2)nc1 [GW567145],43,76,0,0,10,0,15,12,0,0
Cl.Cl.NCC(NCc1ccc(-c2ccnc3[nH]ccc23)s1)c1ccccc1 (stereo not drawn) [GSK1321565],99.8,0,53,55,71,49,66,0,0,0
Cc1ccc(S(=O)(=O)Nc2ccc(Nc3nccc(Nc4cccc5[nH]ncc45)n3)cc2)cc1 [GSK581271],0,0,0,0,1,0,23,2,0,10
Clc1ccc(-c2nn3ncccc3c2-c2ccnc(Nc3ccc4c(c3)OCCO4)n2)cc1 [GW829116],0,54,14,0,0,0,0,50,0,0
Nc1n[nH]c2cnc(-c3ccccc3)cc12 [SB-642124],68,0,64,78,88,7,58,0,26,0
COc1cc(Nc2nccc(N3CCC(NC(=O)c4cc5ccccc5s4)C3)n2)cc(OC)c1OC (stereo not drawn) [GSK1379760],19,0,9,0,0,9,90,0,0,13
COc1ccc(-c2coc3ccc(-c4nnc(SCc5ccc(OC)c(C(F)(F)F)c5)o4)cc23)cc1,0,38,12,17,14,0,4,0,7,12
O=C(Nc1cccc(-c2nn3ccccc3c2-c2ccnc(Nc3cccc(C(F)(F)F)c3)n2)c1)c1c(F)cccc1F [GSK292658],0,96.9,0,0,0,0,21,0,0,0
COc1ccc(Nc2nccc(NCCNC(=O)c3cc4ccccc4s3)n2)cc1 [GSK1379896],0,15,0,0,22,0,44,13,0,0
Cl.c1ccc(-c2ccc3c(Nc4ccc5[nH]ncc5c4)ccnc3c2)nc1 [GW440137],6,16,62,47,51,0,23,9,0,12
COc1cccc(C(=O)Nc2cccc(Oc3ccc4nc(NC(=O)C5CC5)cn4n3)c2)c1,0,98.1,37,0,0,15,42,12,0,0
CCn1c(-c2nonc2N)nc2c(C#CC(C)(C)O)nc(OC[C@H](N)c3ccccc3)cc21 [GSK943949],22,0,21,0,14,0,30,3,0,0
COc1cccc(-c2ccc3c(NC(=O)C4CC4)n[nH]c3n2)c1 [SB-710903],32,0,0,0,41,10,41,1,23,17
Cc1cccc(Nc2nc(N[C@H]3CCNC3)ncc2C(N)=O)c1.Cl [GSK2197149],54,82,21,8,30,0,88,0,0,2
COc1ccc(CNC(=O)NC2CCN(c3ccnc(Nc4ccc(F)cc4)n3)CC2)cc1 [GSK1379788],6,0,0,0,9,0,37,14,0,0
Cc1cccc(NC(=O)Nc2ccc(Oc3ncnc4ccn(C)c34)cc2)c1,0,25,24,0,0,52,31,4,0,0
CC(C)c1nc(-c2cccc(NS(=O)(=O)c3c(F)cccc3F)c2F)c(-c2ccnc(Nc3ccc(N4CCOCC4)nc3)n2)s1 [GSK2008607],0,99.5,91.1,92.3,94.5,94.7,88,0,77,8
COC(=O)Nc1nc2cc(Oc3ccc(NC(=O)Nc4cc(C(F)(F)F)ccc4F)cn3)ccc2[nH]1.Cl.Cl [GW681170],47,15,0,0,0,91.6,16,7,0,12
O=C(Nc1cccc(-c2nn3ncccc3c2-c2ccnc(Nc3ccccc3)n2)c1)c1c(F)cccc1F [GSK198271],0,99.3,0,0,9,28,43,3,0,24
Cc1ccc(F)c(C(=O)Nc2cccc(-c3nn4ccccc4c3-c3ccnc(Nc4cccc(F)c4)n3)c2)c1F [GSK361061],1,94.4,0,0,14,57,21,11,0,41
C[C@@H](Oc1cc(-n2cnc3cc(-c4ccnc(NCCS(C)(=O)=O)c4)ccc32)sc1C(N)=O)c1ccccc1Cl [GSK907232],26,34,0,0,7,20,87,0,19,0

Structure (SMILES),%Inh [1] [%],%Inh [2] [%],%Inh [3] [%],%Inh [4] [%],%Inh [5] [%],%Inh [6] [%],%Inh [7] [%],%Inh [8] [%],%Inh [9] [%],%Inh [10] [%]
Cn1cc(-c2ccc3c(c2)CCN3C(=O)Cc2cccc(Cl)c2)c2c(N)ncnc21 [GSK2606590],2,0,13,0,13,0,47,4,0,0
O=C(Nc1n[nH]c2nc(-c3ccc(O)cc3)ccc12)C1CC1 [SB-710363],36,35,94.4,91.8,90.5,21,17,0,98.5,0
O=c1[nH]cc(-c2ccc(N3CCOCC3)cc2)c2sc(-c3cn[nH]c3)cc12 [GSK2276055],79,0,97.3,97.5,99,47,26,11,31,0
CC(C)(C)c1ccc2nccc(Nc3cccc(O)c3)c2c1 [GW856795],27,60,18,50,0,0,37,0,24,0
O=C(Nc1n[nH]c2cc(-c3ccoc3)ccc12)C1CC1 [SB-738481],27,0,57,65,58,46,7,0,94.8,0
CN(C)Cc1ccc(-c2ccc3c(Nc4ccc(Oc5ccccn5)cc4)ccnc3c2)o1 [GW567148],26,93.8,0,0,1,0,0,0,0,0
CN1CCN(Cc2cccc(-c3ccc4c(Nc5ccc(Oc6ccccc6)cc5)ccnc4c3)c2)CC1 [GW578342],17,95.1,0,2,0,0,25,11,0,5
CCS(=O)(=O)c1ccc(OC)c(Nc2nccc(-c3c(-c4cccc(NC(=O)c5c(F)cccc5F)c4)nn4ncccc34)n2)c1 [GSK326180],0,77,0,0,1,0,25,22,21,57
c1ccc(-c2n[nH]cc2Nc2ccnc3ccccc23)nc1 [GW694077],100,0,92.7,98.6,98.3,47,32,0,0,2
Nc1ncnc2c1nc(-c1ccccc1)n2-c1ccccc1 [SKF-97293],38,27,7,16,35,9,21,0,19,12
Cl.Cl.NCC(NC(=O)c1cc(-c2ccccc2)c(-c2ccnc3[nH]ccc23)s1)c1ccccc1 (stereo not drawn) [GSK1321561],90.3,0,18,28,47,50,68,11,3,0
COCCOCCOc1cc2ncc3c4ccc(C#N)cc4[nH]c3c2cc1OC,18,4,90.3,87,87,32,7,0,41,2
Cc1ccc(C)c(NC(=O)NC2CCN(c3ccnc(Nc4ccc(F)cc4)n3)C2)c1 (stereo not drawn) [GSK1379720],44,0,0,10,0,0,45,0,0,25
Oc1cc(Nc2ccnc3cc(I)ccc23)ccc1F [GW552771],28,76,42,59,20,10,37,2,0,0
CCCCc1nn2ncccc2c1-c1ccnc(Nc2ccc(N3CCN(C)CC3)cc2)n1 [GW684941],25,73,24,0,32,71,61,0,17,16
Cl.NC(=O)c1cccc(Nc2nccc(Nc3ccc(Oc4c(Cl)cccc4Cl)c(Cl)c3)n2)c1 [GW659009],0,77,0,11,2,4,0,0,0,0
COc1cccc(C2=C(Nc3ccc(Cl)c(C(=O)O)c3)C(=O)NC2=O)c1 [SB-390769],0,0,7,0,11,0,55,0,10,26
Nc1ncc(-c2cccnc2)c2scc(-c3ccc4c(c3)CCN4C(=O)Cc3ccccc3)c12 [GSK683281],0,25,20,0,35,0,63,34,8,0
O=C(Nc1cccc(-c2nn3ccccc3c2-c2ccnc(Nc3cccc(F)c3)n2)c1)c1c(F)ccc(F)c1Cl [GSK357952],0,99.1,0,13,1,51,13,0,3,17
COc1ccc(Nc2nccc(N3CCC(NC(=O)Nc4cccc(OC)c4)C3)n2)cc1 (stereo not drawn) [GSK1379742],10,0,0,28,19,0,56,24,0,0
Nc1ncc(-c2ccc3nccc(-c4ccncc4)c3c2)cc1S(=O)(=O)N1CCOCC1 [GSK1627798],50,0,37,15,25,76,49,0,36,35

Structure (SMILES),%Inh [1] [%],%Inh [2] [%],%Inh [3] [%],%Inh [4] [%],%Inh [5] [%],%Inh [6] [%],%Inh [7] [%],%Inh [8] [%],%Inh [9] [%],%Inh [10] [%]
COc1cc(Nc2nccc(-c3c(-c4cccc(NC(=O)c5c(F)cccc5F)c4)nn4ncccc34)n2)cc(OC)c1OC [GSK327238],0,96.6,0,0,18,29,82,12,4,95.8
O=C(Nc1cccc(Oc2ccc3nc(NC(=O)C4CC4)cn3n2)c1)c1ccccc1C(F)(F)F,0,69,28,0,0,1,10,0,0,0
O=C(NC1CCN(c2ccnc(Nc3ccc(F)cc3)n2)C1)c1cc2ccccc2s1 (stereo not drawn) [GSK1379716],12,0,0,0,8,0,54,10,0,13
Cc1occc1-c1ncc(OC[C@@H](N)Cc2c[nH]c3ccccc23)cc1-c1ccc2[nH]nc(C)c2c1.O=C(O)C(F)(F)F [GSK682037],65,0,0,0,7,35,90,79,0,7
CNC(=O)c1ccccc1Nc1nc(Nc2ccc(N3CCOCC3)cc2)ncc1Cl.Cl [GSK1576028],80,99.6,99.4,99.3,99,99.3,98.8,0,57,96.6
COc1cc(Nc2nccc(-c3c(-c4cccc(NC(=O)c5c(F)cccc5F)c4)nn4ccccc34)n2)cc(OC)c1OC [GSK323521],0,0,12,0,16,14,50,24,0,32
CN(c1ccc(NC(=O)Nc2cc(C(F)(F)F)ccc2F)cc1)c1ccnc(Nc2ccc(S(N)(=O)=O)cc2)n1 [GW809893],2,98.3,59,64,84,99.1,99.4,15,21,0
CN1CCN(CCCNc2nccc(-c3c(-c4ccc(F)cc4)nn4cc(C(F)(F)F)ccc34)n2)CC1 [GW621581],0,14,0,2,0,0,30,0,0,0
O=C(O)C(F)(F)F.O=C(O)C(F)(F)F.O=c1[nH]ccc2nc(N[C@@H]3CCCNC3)nc(Nc3ccc(S(=O)(=O)N4CCOCC4)cc3)c12 [GSK2177277],81,92.6,83,92.9,97.2,54,98.2,0,88,90.8
Cl.c1ccc(-c2ccc3c(Nc4ccc5[nH]ccc5c4)ccnc3c2)nc1 [GW440138],23,19,0,0,0,0,10,0,0,40
Cc1ccc(C(=O)Nc2ccc(Nc3ccnc4cc(-c5nccs5)ccc34)cc2O)cc1.Cl [GW494702],82,93.4,0,37,1,0,1,30,28,0
O=C(Nc1ccccc1F)NC1CCN(c2ccnc(Nc3ccc(F)cc3)n2)CC1 [GSK1379800],9,0,0,0,16,0,34,6,3,10
CCn1c(-c2nonc2N)nc2c(C#CC(C)(C)O)ncc(OCCCCN)c21.O=C(O)C(F)(F)F.O=C(O)C(F)(F)F [GSK507274],0,0,47,57,100,0,49,0,11,12
Cn1cc(-c2ccc3c(c2)CCN3C(=O)Cc2cccc(F)c2)c2c(N)ncnc21 [GSK2603358],0,13,0,0,8,0,57,13,0,23
COc1cc2c(cc1OCCN1CCNCC1)ncc1c3ccc(C#N)cc3[nH]c21,93.5,3,95.2,99.8,91.9,54,0,0,48,0
CC(=O)Nc1nc2cnc(Nc3cc(NC(=O)c4cccc(C5(C#N)CC5)c4Cl)ccc3C)nc2s1,0,53,27,0,0,6,1,12,0,0
Cc1ccc(C(=O)N2CC[C@@H](O)C2)cc1-n1c(C)cc(OCc2ccc(F)cc2F)c(Br)c1=O,0,66,11,0,0,0,0,0,0,0
Cl.Cl.NCC(C(=O)Nc1cc(Br)c(-c2ccnc3[nH]ccc23)s1)c1ccccc1 (stereo not drawn) [GSK1269851],97.6,29,48,0,55,81,41,0,33,16
FC(F)(F)c1ccc(/C=C/c2cncnc2Nc2ccc3[nH]c(Cc4ccccc4)nc3c2)cc1 [GW709199],12,14,21,0,0,13,12,55,0,0
COc1cccc(NC(=O)NC2CCN(c3ccnc(Nc4cc(OC)c(OC)c(OC)c4)n3)C2)c1 (stereo not drawn) [GSK1379763],0,0,0,0,85,0,76,0,18,0
Cn1cc(-c2[nH]c3cc(NC(=O)[C@H](N)C4CCCCC4)cc4c3c2C=NNC4=O)cn1,52,96.9,88,80,80,89,65,0,0,0
